# Results from PubChem BioAssay (EPA / NIEHS).
# Inconclusive results are not listed. Calls of active or inactive are those of the source. Rule for the calls: active = hit-call score of the fitted dose curve at least 0.9, where 1 is the maximum; inconclusive = response in the unintended direction; inactive = score below 0.9.
# Assays:
# [1] = target: human Protein Tyrosine Phosphatase Receptor Type B (PTPRB), PTPRB (gene 5787) (UniProt P23467); assay: NVS_ENZ_hPTPRB: NovaScreen (NVS) Enzymatic Assay for human Protein Tyrosine Phosphatase Receptor Type B (PTPRB) (AID 2283211)
# Method in brief: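 Recombinant human PTPRB with a fluorescent substrate, product separated by electrophoretic mobility shift; read 1 h after dosing. Primary screen in duplicate at 25 uM; actives then retested in concentration series; loss of signal versus DMSO.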
# [2] = target: human Protein Tyrosine Phosphatase Receptor Type M (PTPRM), PTPRM (gene 5797) (UniProt P28827); assay: NVS_ENZ_hPTPRM: NovaScreen (NVS) Enzymatic Assay for human Protein Tyrosine Phosphatase Receptor Type M (PTPRM) (AID 2283215)
# Method in brief: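 Read-out is fluorescence after electrophoretic separation of substrate and product, taken 1.33 h post-dosing with recombinant enzyme. Compounds screened at 25 uM in duplicate, then concentration series for actives; activity as signal loss relative to DMSO.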
# [3] = target: human Tropomyosin Receptor Kinase A (TRKA), NTRK1 (gene 4914) (UniProt P04629); assay: NVS_ENZ_hTrkA: NovaScreen (NVS) Enzymatic Assay for human Tropomyosin Receptor Kinase A (TRKA) (AID 2283224)
# Method in brief: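 Compounds were screened at 25 uM in duplicate, then concentration series to a 50 uM top for those meeting threshold (e.g. 30% inhibition). Enzyme was recombinant human TrkA, incubated 1 h. Product formation was quantified by fluorescence after mobility-shift separation.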
# [4] = target: bovine Dopamine Receptor (DR), Non-selective Binding, DRD1 (gene 281125) (UniProt Q95136); assay: NVS_GPCR_bDR_NonSelective: NovaScreen (NVS) G Protein-Coupled Receptor Assay for bovine Dopamine Receptor (DR), Non-selective Binding (AID 2283241)
# Method in brief: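 Filter-based radioligand binding with bovine striatal membrane, incubated 1 h; DMSO as negative baseline. Initial duplicate single-point test at 25 uM preceded concentration series for actives.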
# [5] = system: bovine Histamine 1 Receptor (H1), gene 281231; assay: NVS_GPCR_bH1: NovaScreen (NVS) G Protein-Coupled Receptor Assay for bovine Histamine 1 Receptor (H1) (AID 2283246)
# Method in brief: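 Hits from a 25 uM duplicate primary screen were retested in concentration series (top 50 uM); binding measured as scintillation-counted displacement of radioligand from bovine cerebellar membranes after 1 h, normalised to DMSO.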
# [6] = NVS_GPCR_bNPY_NonSelective: NovaScreen (NVS) G Protein-Coupled Receptor Assay for bovine Neuropeptide Y (NPY) Receptor, Non-selective Binding (AID 2283245)
# Method in brief: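 Displacement of radioligand from bovine hippocampal membrane receptors, read by filtration and scintillation counting after 1 hour. Concentration-response to a top of 50 uM followed a 25 uM duplicate primary screen. Loss of signal versus DMSO.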
# Sequence of bovine Dopamine Receptor (DR), Non-selective Binding, DRD1 (gene 281125) (Q95136 whole entry, looked up): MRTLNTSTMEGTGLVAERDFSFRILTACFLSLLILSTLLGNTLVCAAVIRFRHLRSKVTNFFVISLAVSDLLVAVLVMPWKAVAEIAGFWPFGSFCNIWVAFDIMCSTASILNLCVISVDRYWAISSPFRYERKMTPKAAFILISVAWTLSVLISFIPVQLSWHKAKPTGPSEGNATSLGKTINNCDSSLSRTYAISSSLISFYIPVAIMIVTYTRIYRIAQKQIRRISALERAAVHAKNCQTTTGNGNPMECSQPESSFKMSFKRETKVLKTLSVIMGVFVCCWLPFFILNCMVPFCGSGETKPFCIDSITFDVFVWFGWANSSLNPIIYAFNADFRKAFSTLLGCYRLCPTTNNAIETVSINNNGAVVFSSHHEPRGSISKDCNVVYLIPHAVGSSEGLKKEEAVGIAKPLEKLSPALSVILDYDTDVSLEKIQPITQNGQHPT
# Sequence of human Protein Tyrosine Phosphatase Receptor Type B (PTPRB), PTPRB (gene 5787) (P23467 whole entry, looked up): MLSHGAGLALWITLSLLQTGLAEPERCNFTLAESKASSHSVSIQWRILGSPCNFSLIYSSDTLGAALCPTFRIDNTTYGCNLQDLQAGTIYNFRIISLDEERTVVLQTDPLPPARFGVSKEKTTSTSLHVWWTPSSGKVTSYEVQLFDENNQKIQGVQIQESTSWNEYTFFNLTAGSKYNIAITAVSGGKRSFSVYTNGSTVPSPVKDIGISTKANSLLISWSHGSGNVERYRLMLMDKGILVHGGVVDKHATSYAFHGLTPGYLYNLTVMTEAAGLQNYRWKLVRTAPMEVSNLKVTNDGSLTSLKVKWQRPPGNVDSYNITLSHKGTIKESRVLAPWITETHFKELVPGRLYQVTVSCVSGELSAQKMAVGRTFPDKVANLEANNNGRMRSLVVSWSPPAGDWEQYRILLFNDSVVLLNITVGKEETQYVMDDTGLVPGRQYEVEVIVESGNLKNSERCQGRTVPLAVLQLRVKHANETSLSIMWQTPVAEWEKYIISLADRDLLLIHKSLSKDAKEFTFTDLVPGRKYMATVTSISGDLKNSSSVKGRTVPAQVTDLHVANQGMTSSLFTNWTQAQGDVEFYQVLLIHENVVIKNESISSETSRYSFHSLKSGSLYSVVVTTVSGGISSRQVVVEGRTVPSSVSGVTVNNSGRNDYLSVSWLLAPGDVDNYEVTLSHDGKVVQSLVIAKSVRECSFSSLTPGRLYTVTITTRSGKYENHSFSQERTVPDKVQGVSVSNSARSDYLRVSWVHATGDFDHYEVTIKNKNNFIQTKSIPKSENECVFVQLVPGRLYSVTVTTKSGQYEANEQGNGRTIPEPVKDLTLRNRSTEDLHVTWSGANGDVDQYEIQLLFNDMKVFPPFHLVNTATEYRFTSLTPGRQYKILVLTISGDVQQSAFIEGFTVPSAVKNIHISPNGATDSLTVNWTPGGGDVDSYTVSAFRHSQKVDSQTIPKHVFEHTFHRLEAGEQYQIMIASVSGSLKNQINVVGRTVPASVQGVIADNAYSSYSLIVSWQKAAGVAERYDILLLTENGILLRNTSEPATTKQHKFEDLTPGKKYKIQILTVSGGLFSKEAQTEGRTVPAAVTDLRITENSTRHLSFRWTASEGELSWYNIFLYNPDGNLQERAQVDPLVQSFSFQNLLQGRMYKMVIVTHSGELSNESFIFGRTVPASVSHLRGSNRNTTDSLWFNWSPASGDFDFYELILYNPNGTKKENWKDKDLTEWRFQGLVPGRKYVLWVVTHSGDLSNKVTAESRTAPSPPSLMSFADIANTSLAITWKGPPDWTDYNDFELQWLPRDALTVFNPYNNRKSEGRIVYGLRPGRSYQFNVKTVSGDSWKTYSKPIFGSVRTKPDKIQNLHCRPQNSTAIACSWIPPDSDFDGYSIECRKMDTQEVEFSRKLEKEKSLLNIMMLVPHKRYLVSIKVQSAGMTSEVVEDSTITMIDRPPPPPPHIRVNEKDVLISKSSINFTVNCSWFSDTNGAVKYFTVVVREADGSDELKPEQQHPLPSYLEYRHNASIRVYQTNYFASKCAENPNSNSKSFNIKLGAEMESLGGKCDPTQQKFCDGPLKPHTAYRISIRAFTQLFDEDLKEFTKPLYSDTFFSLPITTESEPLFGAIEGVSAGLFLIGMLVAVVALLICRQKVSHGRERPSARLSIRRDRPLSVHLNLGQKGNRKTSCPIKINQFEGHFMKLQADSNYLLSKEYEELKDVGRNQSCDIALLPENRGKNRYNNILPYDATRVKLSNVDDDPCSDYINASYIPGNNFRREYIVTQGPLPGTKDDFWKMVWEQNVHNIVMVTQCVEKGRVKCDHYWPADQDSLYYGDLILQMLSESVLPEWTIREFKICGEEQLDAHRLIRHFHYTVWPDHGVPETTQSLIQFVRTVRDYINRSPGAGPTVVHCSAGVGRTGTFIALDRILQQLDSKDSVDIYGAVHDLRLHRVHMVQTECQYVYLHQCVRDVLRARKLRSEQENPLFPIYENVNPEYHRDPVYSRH
# Sequence of human Tropomyosin Receptor Kinase A (TRKA), NTRK1 (gene 4914) (P04629 whole entry, looked up): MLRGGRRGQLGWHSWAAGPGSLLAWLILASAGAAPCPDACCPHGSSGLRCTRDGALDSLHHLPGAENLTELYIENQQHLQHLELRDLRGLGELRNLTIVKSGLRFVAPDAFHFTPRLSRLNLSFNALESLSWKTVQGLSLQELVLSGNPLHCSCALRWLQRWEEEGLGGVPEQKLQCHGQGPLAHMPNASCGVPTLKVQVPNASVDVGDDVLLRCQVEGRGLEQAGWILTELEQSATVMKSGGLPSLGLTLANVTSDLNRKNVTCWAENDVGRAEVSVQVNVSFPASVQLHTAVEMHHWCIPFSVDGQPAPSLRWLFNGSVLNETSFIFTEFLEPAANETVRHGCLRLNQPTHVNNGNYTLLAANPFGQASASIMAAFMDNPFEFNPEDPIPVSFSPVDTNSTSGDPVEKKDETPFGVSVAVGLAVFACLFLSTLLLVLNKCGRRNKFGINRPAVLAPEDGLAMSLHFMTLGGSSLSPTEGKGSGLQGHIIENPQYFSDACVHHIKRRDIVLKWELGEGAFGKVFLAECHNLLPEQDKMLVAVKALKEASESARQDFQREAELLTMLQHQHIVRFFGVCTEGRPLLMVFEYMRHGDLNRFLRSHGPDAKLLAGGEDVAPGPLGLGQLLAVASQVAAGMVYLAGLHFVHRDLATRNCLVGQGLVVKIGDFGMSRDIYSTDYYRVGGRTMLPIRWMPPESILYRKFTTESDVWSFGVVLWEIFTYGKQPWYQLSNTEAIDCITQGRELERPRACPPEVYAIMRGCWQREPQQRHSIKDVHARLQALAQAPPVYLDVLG
# Sequence of human Protein Tyrosine Phosphatase Receptor Type M (PTPRM), PTPRM (gene 5797) (P28827 whole entry, looked up): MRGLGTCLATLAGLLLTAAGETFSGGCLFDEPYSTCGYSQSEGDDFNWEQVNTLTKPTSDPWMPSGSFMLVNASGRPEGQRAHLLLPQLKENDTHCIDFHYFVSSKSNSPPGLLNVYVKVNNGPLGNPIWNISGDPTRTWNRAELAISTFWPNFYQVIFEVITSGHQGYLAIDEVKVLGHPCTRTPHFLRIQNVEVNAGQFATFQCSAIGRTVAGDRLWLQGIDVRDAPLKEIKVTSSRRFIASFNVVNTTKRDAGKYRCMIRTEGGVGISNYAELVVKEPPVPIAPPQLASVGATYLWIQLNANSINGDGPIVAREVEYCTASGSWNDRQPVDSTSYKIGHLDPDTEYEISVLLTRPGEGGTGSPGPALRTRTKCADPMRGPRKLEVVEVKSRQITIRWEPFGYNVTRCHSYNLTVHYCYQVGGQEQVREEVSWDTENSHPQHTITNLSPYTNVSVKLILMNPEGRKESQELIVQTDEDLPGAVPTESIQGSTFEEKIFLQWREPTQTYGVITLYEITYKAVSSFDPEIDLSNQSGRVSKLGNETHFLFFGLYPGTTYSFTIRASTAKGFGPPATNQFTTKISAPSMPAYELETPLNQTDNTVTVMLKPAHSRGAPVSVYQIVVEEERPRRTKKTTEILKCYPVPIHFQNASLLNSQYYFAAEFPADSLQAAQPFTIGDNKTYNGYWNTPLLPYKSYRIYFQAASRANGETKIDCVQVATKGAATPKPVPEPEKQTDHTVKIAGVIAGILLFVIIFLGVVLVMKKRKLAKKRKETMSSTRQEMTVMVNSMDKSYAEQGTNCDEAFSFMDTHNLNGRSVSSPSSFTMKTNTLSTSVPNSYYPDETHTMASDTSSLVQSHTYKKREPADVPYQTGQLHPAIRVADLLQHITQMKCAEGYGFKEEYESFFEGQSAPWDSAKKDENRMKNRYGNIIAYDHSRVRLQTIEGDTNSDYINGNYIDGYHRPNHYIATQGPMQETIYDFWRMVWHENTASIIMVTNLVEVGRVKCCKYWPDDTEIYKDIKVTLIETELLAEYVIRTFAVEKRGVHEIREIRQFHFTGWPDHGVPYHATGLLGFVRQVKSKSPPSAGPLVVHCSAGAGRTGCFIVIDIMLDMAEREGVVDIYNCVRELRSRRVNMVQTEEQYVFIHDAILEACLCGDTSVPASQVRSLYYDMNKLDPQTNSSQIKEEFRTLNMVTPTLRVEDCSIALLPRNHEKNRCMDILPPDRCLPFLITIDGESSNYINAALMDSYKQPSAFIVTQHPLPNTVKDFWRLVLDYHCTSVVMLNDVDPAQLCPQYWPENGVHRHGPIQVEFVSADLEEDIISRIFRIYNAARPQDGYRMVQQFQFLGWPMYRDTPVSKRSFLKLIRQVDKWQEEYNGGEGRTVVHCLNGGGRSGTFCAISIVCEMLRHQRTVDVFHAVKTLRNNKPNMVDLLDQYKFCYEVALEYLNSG
smiles,measurement,setting,value
COCC(C)OCC(C)O (stereo not given),outcome,[1],inactive
CCCCCCCCCCCCc1ccccc1S(=O)(=O)O,AC50,[1],25 µM (active)
same,AC50,[2],16.3 µM (active)
O=C(O)Cc1cc(I)c(Oc2cc(I)c(O)c(I)c2)c(I)c1,AC50,[3],1.6 µM (active)
c1ccc2cc3c(ccc4ccccc43)cc2c1,AC50,[4],32.8 µM (active)
same,outcome,[5],inactive
CC(=O)NC1(c2cccc(F)c2)CCN(CC[C@@]2(c3ccc(Cl)c(Cl)c3)CN(c3ccccc3)C(=O)CO2)CC1,AC50,[4],11.3 µM (active)
Cc1oc(-c2ccccc2)nc1CCOc1ccc(C[C@H](Nc2ccccc2C(=O)c2ccccc2)C(=O)O)cc1,outcome,[6],inactive
CCCOc1sc(C(=O)N2CCC(c3cc(CN)ccc3F)CC2)c(C)c1Br,AC50,[6],36.3 µM (active)
C#C[C@]1(O)CC[C@H]2[C@@H]3CCC4=CC(=O)CC[C@@H]4[C@H]3CC[C@@]21C,outcome,[5],inactive
